Results taken from PubChem BioAssay.
The source made the active and inactive calls.

Tests used:
[1] = optical density shifts of acrAB sulA E. coli – strain DRC41, OD650, 48 h, E. coli filamentation inducer project, primary screen (AID 1152); conditions: higher = more signal, called active from +8 up or from −8 down;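 further: E. coli MC1000 strain DRC41 lacking acrAB efflux pump and sulA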
[2] = probe aLefty1 binding on compound microarray – biochemical, small-molecule microarray, 635/667 nm fluorescence, primary screen (AID 1153); conditions: higher = more signal;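 further: score merges spot fluorescence with signal-to-noise ratio from the scanned slide images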
[3] = plasmodial surface anion channel blockers, osmotic lysis – cell-based, P. falciparum Indochina, OD700, 1 h, primary screen (AID 1154); conditions: P. falciparum Indochina infected RBC osmotic lysis, higher = more signal, called active from +8 up or from −8 down
[4] = plasmodial surface anion channel blockers, osmotic lysis – cell-based, P. falciparum Indochina, OD700, 2 h, primary screen (AID 1155);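 further: lysis reports solute entry through the parasite surface anion channel PSAC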; conditions: P. falciparum Indochina infected erythrocytes, higher = more signal, called active from +8 up or from −8 down
[5] = changes in parasitized red cell lysis, either direction – P. falciparum Indochina, OD700, 3 h, PSAC antagonist project, primary screen (AID 1156); conditions: P. falciparum-infected erythrocytes, osmotic lysis, higher = more signal, called active from +8 up or from −8 down
[6] = plasmodial surface anion channel blockers, osmotic lysis – cell-based, P. falciparum Indochina, OD700, 18 h, primary screen (AID 1157); conditions: P. falciparum Indochina infected erythrocytes, osmotic lysis OD700, 18 h; higher = more signal, called active from +8 up or from −8 down
[7] = S6 kinase pathway phospho-S6 level changes – cell-based, A549, cytoblot, luminescence, serum-stimulated, primary screen (AID 1158); conditions: 5 h, higher = more signal;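 further: serum-stimulated A549 lung adenocarcinoma cells; signal is phosphorylated S6 detected by cytoblot immunostaining with HRP secondary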
[8] = biological target: NADPH oxidase 2 (Homo sapiens) (UniProt P04839); test: compounds shifting NOX2 Amplex Red fluorescence – cell-based, HEK293-NOX2, PMA-stimulated, NOX inhibitor project, primary screen (AID 1159); conditions: 45 min, higher = more signal, called active from +8 up or from −8 down; further: test concentration not given here
[9] = biological target: NADPH oxidase 4 (Homo sapiens) (UniProt Q9NPH5); test: compounds shifting NOX4 Amplex Red fluorescence – cell-based, HEK293-NOX4, tetracycline-induced, NOX inhibitor project, primary screen (AID 1160); conditions: HEK293-NOX4, Amplex Red H2O2 fluorescence, 45 min; higher = more signal, called active from +8 up or from −8 down
[10] = biological target: NADPH oxidase 5 (Homo sapiens) (UniProt Q96PH1); test: compounds shifting NOX5 Amplex Red fluorescence – cell-based, HEK293-NOX5, NOX inhibitor project, primary screen (AID 1161); conditions: HEK293-NOX5, ionomycin, 45 min, higher = more signal
Sequence of NADPH oxidase 5 (Homo sapiens) (Q96PH1 whole entry, looked up): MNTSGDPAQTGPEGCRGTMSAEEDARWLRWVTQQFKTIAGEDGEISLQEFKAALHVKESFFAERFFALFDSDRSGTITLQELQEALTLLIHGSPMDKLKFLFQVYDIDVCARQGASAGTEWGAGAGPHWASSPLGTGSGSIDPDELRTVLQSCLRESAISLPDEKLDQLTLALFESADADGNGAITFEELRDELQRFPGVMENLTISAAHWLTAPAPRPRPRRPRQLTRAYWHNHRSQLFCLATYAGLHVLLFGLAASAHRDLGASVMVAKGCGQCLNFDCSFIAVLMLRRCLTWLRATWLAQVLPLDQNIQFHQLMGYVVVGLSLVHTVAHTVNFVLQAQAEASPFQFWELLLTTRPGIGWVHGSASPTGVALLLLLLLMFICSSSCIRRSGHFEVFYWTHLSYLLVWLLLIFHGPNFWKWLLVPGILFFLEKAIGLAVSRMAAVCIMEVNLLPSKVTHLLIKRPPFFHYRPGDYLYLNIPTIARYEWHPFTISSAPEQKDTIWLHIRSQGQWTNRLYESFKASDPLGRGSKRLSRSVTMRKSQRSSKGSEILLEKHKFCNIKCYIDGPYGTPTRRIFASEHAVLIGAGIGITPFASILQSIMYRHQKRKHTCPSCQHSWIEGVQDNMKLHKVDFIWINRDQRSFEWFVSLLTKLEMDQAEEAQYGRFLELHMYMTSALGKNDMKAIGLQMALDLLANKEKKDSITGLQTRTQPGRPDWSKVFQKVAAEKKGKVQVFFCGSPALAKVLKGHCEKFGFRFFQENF

Sequence of NADPH oxidase 2 (Homo sapiens) (P04839 whole entry, looked up): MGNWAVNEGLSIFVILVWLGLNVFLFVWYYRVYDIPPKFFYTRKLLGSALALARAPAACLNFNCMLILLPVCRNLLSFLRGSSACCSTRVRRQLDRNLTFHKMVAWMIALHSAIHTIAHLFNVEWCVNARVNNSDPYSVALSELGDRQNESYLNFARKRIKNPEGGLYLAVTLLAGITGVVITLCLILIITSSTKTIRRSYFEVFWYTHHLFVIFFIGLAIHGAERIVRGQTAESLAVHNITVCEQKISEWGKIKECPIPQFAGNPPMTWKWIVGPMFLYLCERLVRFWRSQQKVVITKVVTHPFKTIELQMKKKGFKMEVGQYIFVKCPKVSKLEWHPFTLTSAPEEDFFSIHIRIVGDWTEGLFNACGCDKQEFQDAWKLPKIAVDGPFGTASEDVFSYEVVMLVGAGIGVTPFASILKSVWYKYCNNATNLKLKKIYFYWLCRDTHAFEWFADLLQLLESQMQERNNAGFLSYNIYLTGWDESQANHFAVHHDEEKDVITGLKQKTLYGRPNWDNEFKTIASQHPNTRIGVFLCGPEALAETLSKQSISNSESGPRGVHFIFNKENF
Sequence of NADPH oxidase 4 (Homo sapiens) (Q9NPH5 whole entry, looked up): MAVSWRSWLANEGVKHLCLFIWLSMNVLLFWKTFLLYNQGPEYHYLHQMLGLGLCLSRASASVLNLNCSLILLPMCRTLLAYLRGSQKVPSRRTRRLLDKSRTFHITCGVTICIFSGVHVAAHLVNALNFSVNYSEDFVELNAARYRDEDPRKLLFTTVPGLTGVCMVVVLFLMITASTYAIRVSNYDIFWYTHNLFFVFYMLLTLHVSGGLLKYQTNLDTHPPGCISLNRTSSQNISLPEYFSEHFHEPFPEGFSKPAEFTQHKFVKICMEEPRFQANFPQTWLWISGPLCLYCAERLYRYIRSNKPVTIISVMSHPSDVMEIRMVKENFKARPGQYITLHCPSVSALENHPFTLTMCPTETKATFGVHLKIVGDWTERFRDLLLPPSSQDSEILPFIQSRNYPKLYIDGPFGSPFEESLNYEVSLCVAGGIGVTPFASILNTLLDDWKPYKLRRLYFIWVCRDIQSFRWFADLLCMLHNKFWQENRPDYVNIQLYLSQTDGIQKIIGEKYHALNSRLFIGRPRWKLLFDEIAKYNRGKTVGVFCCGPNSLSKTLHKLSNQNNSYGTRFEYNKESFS

| SMILES | z-score [1] | composite z-score [2] | z-score [3] | z-score [4] | z-score [5] | z-score [6] | z-score [7] | z-score [8] | z-score [9] | z-score [10] |
| --- | --- | --- | --- | --- | --- | --- | --- | --- | --- | --- |
| O=C1C2C=CC(C(O)C3CCCCC3)N(Nc3ccc([N+](=O)[O-])cc3)C2C(=O)N1c1ccccc1 (stereo not given) | -1.13 (inactive) | 0.455 | 21.3 (active) | 4.73 (inactive) | 4.92 (inactive) | 1.42 (inactive) | -0.185 | -1.03 (inactive) | -3.38 (inactive) | -4.06 |
| COc1ccc(C(=O)Nc2ccc(CN3C(=O)[C@@]4(O[C@@H](CCO)[C@H]([Si](C)(C)c5ccc(OC)cc5)[C@H]4C)c4ccccc43)cc2)cc1 | -1.11 (inactive) | 0.155 | 25.1 (active) | 13.2 (active) | 1.6 (inactive) | 1.75 (inactive) | -0.483 | -6.53 (inactive) | -2.48 (inactive) | -0.954 |
| COC(=O)[C@@]1(Cc2ccc(F)cc2)[C@H]2c3cc(C(=O)N(C)C)n(CC4CC4)c3C[C@H]2CN1C(=O)c1ccccc1 | -0.98 (inactive) | 2.06 | 3.33 (inactive) | 1.15 (inactive) | 1.07 (inactive) | 1.4 (inactive) | -0.884 | -0.0955 (inactive) | 0.281 (inactive) | 0.873 |
| O=C1NC(=O)C2C1C=CC(C(O)Cc1ccccc1)N2Nc1ccc(Cl)cc1Cl (stereo not given) | -0.78 (inactive) | 0.599 | 4.35 (inactive) | 0.953 (inactive) | 0.273 (inactive) | 1.15 (inactive) | -0.834 | -1.28 (inactive) | -5.02 (inactive) | -1.9 |
| Cc1ccc(S[C@]2(C(=O)NC3CC3)CC(=O)N(C3Cc4ccccc4C3)[C@@H]2c2ccc(CO)cc2)cc1 | 2.26 (inactive) | 0.0962 | 0.924 (inactive) | -0.578 (inactive) | -0.758 (inactive) | -0.876 (inactive) | 0.827 | -0.655 (inactive) | 0.585 (inactive) | 0.205 |
| COc1cc2c(cc1OC)CN(C(=O)[C@H]1[C@@H]3C(=O)O[C@@H](c4ccccc4)[C@@H](c4ccccc4)N3[C@@H](c3ccc(O)cc3)[C@]13C(=O)Nc1ccc(C#CC4=CCCCC4)cc13)CC2 | 1.21 (inactive) | 0.35 | 0.924 (inactive) | 0.445 (inactive) | 0.79 (inactive) | 0.736 (inactive) | -0.226 | 0.685 (inactive) | 0.513 (inactive) | 1.88 |
| [N-]=[N+]=NCc1ccccc1[C@@H]1OC(c2ccc(OCCCO)cc2)=N[C@]1(Cc1ccccc1N=[N+]=[N-])C(=O)N1CCOCC1 | -0.66 (inactive) | 0.628 | 16.9 (active) | 3.7 (inactive) | 1.17 (inactive) | 1.01 (inactive) | 0.37 | -1.31 (inactive) | 1.23 (inactive) | 1.4 |
| O=C1NC(=O)C2C1C=CC(C(O)C(c1ccccc1)c1ccccc1)N2Nc1ccc(Cl)cc1Cl (stereo not given) | -1.53 (inactive) | 0.42 | 8.4 (active) | 2.11 (inactive) | 0.537 (inactive) | 2.49 (inactive) | -1.02 | -0.421 (inactive) | -5.03 (inactive) | -2.4 |
| C[C@@H]1ON(c2cccc(C(=O)OC(C)(C)C)c2)[C@H](c2ccc(Br)cc2)[C@H]1C(=O)N1C(=O)OC[C@H]1Cc1ccccc1 | -0.46 (inactive) | 0.2 | -0.351 (inactive) | 0.488 (inactive) | -0.611 (inactive) | 0.011 (inactive) | 0.217 | -1.01 (inactive) | -0.079 (inactive) | -0.0305 |
| COc1ccc(CCNC(=O)[C@@]2(C)c3ccccc3C(=O)N(Cc3cc(F)cc(C(F)(F)F)c3)[C@H]2c2ccc(CO)cc2)cc1 | 0.753 (inactive) | -0.045 | 8.08 (active) | 0.906 (inactive) | 1.24 (inactive) | 0.526 (inactive) | 0.0269 | -1.38 (inactive) | -1.28 (inactive) | -1.5 |
| COCCCNC(=O)[C@@]1(Cc2ccccc2)N=C(c2ccc(OCCCO)cc2)O[C@H]1c1ccccc1 | -0.146 (inactive) | 0.39 | 19.7 (active) | 3.35 (inactive) | -0.321 (inactive) | 0.32 (inactive) | -0.628 | -0.981 (inactive) | 1.11 (inactive) | 1.86 |
| CCOC(=O)C[C@H]1[C@H](OC(=O)c2cc3ccccc3oc2=O)[C@@H](NC(=O)Cc2ccc(OC)cc2)c2cc(OCCCO)ccc2N1C(=O)c1ccccc1 | 0.386 (inactive) | 0.0942 | 0.743 (inactive) | -1.44 (inactive) | 0.776 (inactive) | -2.76 (inactive) | 1.03 | -0.569 (inactive) | -0.523 (inactive) | -0.286 |
| O=C1C2C=CC(C(O)c3c(F)cccc3Cl)N(Nc3ccccc3)C2C(=O)N1c1ccccc1 (stereo not given) | -0.0623 (inactive) | 0.547 | 18.7 (active) | 3.73 (inactive) | 0.419 (inactive) | 1.93 (inactive) | -0.458 | -1.69 (inactive) | -3.01 (inactive) | -2.42 |
| C=C/C=C/[C@H]1C(=C)CN([C@@H](Cc2ccccc2)C(=O)OC)[C@@H]1[C@H](O)Cc1ccccc1 | 0.297 (inactive) | -0.239 | 1.09 (inactive) | 0.804 (inactive) | -0.207 (inactive) | 0.257 (inactive) | -0.344 | -0.66 (inactive) | -0.432 (inactive) | -0.723 |
| C=CC[C@@]1(C(=O)NCc2ccccc2)N=C(c2ccc(OCCCO)cc2)O[C@@H]1c1ccccc1N=[N+]=[N-] | -0.304 (inactive) | 0.869 | 33.3 (active) | 31.1 (active) | 3.73 (inactive) | 8.16 (active) | -0.126 | -1.88 (inactive) | 1.29 (inactive) | -0.965 |
| CC(=O)NCCCC[C@@H]1NC(=O)[C@@H]2C[C@H](C(=O)NCCCCCCNC(=O)CS)[C@H](c3cccc(OCCO)c3)N2C1=O | -0.493 (inactive) | -0.0334 | 3.47 (inactive) | 0.642 (inactive) | 0.0299 (inactive) | 0.351 (inactive) | 0.468 | 1.55 (inactive) | 0.157 (inactive) | 0.303 |
| C=CCNC(=O)[C@H]1[C@@H]2C(=O)O[C@@H](c3ccccc3)[C@@H](c3ccccc3)N2[C@@H](c2ccc(OCCO)cc2)[C@]12C(=O)N(C(=O)OCCOC)c1ccccc12 | 0.159 (inactive) | 0.378 | 5.52 (inactive) | 0.926 (inactive) | 1.22 (inactive) | 0.759 (inactive) | 0.182 | 2.35 (inactive) | 0.743 (inactive) | -1.51 |
| CC1(C)[C@@H]2CC(C(O)C3C=CC4C(=O)N(c5ccccc5)C(=O)C4N3Nc3ccccc3)=C[C@H]1C2 (stereo not given in full) | -1.16 (inactive) | -0.012 | 4.78 (inactive) | 0.741 (inactive) | -0.343 (inactive) | 1.29 (inactive) | -1.04 | -1.47 (inactive) | -2.94 (inactive) | -3.08 |
| O=C(NCc1ccccc1)[C@@]1(CCS(=O)(=O)c2ccccc2)N=C(c2ccc(OCCCO)cc2)O[C@H]1c1ccccc1 | 1.06 (inactive) | 0.351 | 26.4 (active) | 10.4 (active) | 0.559 (inactive) | 1.99 (inactive) | 0.0734 | -0.321 (inactive) | 1.35 (inactive) | 1.33 |
| CCOC(=O)[C@H]1CC=C2CC1C(=O)N1CCC[C@@H]1[C@@H]2O[Si](C)(C)C(C)(C)C (stereo not given in full) | -0.94 (inactive) | -0.471 | 2.09 (inactive) | 0.493 (inactive) | -0.42 (inactive) | 0.378 (inactive) | -0.409 | 0.461 (inactive) | -0.625 (inactive) | -3.9 |
| CN1C(=O)C2C=CC(C(O)c3ccccc3)N(Nc3ccccc3)C2C1=O (stereo not given) | -1.78 (inactive) | 0.242 | 0.0961 (inactive) | 1.31 (inactive) | 0.595 (inactive) | 0.974 (inactive) | -1.1 | -1.67 (inactive) | -3.82 (inactive) | -3.23 |
| COc1ccc(COC2OC[C@]3(C)[C@H]4C5=C(CN3C(=O)OC(C)(C)C)[C@H](C)C(CO)C(CO)C5CC[C@@H]24)cc1 (stereo not given in full) | -2.31 (inactive) | 0.638 | 1.81 (inactive) | 0.0544 (inactive) | 1.95 (inactive) | 0.741 (inactive) | -0.139 | -0.543 (inactive) | -3.44 (inactive) | -3.88 |
| O=C(C1N=C(c2ccc(OCCCO)cc2)N(c2ccccc2)O1)N1CCOCC1 (stereo not given) | 1.72 (inactive) | 0.0721 | 24.4 (active) | 4.44 (inactive) | -0.593 (inactive) | -0.121 (inactive) | 1.75 | -3.16 (inactive) | -0.258 (inactive) | -0.432 |
| COc1ccc(C(=O)O[C@H]2CC[C@]3(C)C4=C(CCC3C2(C)C)[C@]2(C)CC[C@H]([C@H](C)CCCC(C)C)[C@@]2(C)CC4)cc1 (stereo not given in full) | 3.06 (inactive) | -0.192 | -0.44 (inactive) | -0.787 (inactive) | -0.246 (inactive) | -1.6 (inactive) | 1.86 | -0.13 (inactive) | 0.257 (inactive) | 0.467 |
| C=CCOC(=O)[C@@H]1[C@H]2C(=O)O[C@H](c3ccccc3)[C@H](c3ccccc3)N2[C@H](c2ccc(OCCOC(=O)[C@@H]3C[C@@H]4C(=O)N[C@@H](Cc5ccccc5)C(=O)N4[C@@H]3c3ccc(O)cc3)cc2)[C@@]12C(=O)Nc1ccc(I)cc12 | 0.299 (inactive) | 0.546 | 2.33 (inactive) | 1.87 (inactive) | 5.01 (inactive) | 1.14 (inactive) | 0.572 | 0.715 (inactive) | 0.304 (inactive) | 0.591 |
